Several values for one entry are separate records, joined by “and”; a condition that tells them apart may be missing. Identical values can stand only once. This is part of a sample that, as a whole, favours compounds with a hit. Of some 83,000 tested, about 20% had one in any assay.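 For each line, cells grew in 96-well plates with the test compound present at a single concentration for 48 hours.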 Activity calls are given as the source filed them. Rule for the calls: active = growth percent below 10; inactive = the rest.
Assays:
Assay in all cases: NCI-60 one-dose screen, 48 h (100 = growth as untreated, 0 = no growth, -100 = all killed)
Details in all cases: 10 µM unless noted
[1] = test system: NCI-H23 lung
[2] = test system: NCI-H226 lung
[3] = test system: NCI-H322M lung
[4] = test system: HOP-62 NSCLC
[5] = test system: NCI-H460 lung
[6] = test system: HOP-92 NSCLC
[7] = test system: NCI-H522 lung
[8] = test system: A549/ATCC NSCLC
[9] = test system: 786-0 renal
[10] = test system: COLO 205 colon
[11] = test system: DU-145 prostate
[12] = test system: K-562 leukemia
[13] = test system: MALME-3M melanoma
[14] = test system: MDA-MB-231 breast
[15] = test system: RXF 393 renal
[16] = test system: SF-268 CNS
[17] = test system: SF-295 CNS
[18] = test system: SF-539 CNS
[19] = test system: UACC-257 melanoma
[20] = test system: M14 melanoma

Compound | growth [1] | growth [2] | growth [3] | growth [4] | growth [5] | growth [6] | growth [7] | growth [8] | growth [9] | growth [10] | growth [11] | growth [12] | growth [13] | growth [14] | growth [15] | growth [16] | growth [17] | growth [18] | growth [19] | growth [20]
O=C(/C=C/C=C/c1ccc2c(c1)OCO2)N1CCCCC1 | 95.6% (inactive) and 102% (inactive) | 104% (inactive) and 95% (inactive) | 101% (inactive) and 113% (inactive) | 100% (inactive) | 109% (inactive) and 113% (inactive) | 97.3% (inactive) and 89.6% (inactive) | 115% (inactive) and 81.1% (inactive) | 104% (inactive) and 98.5% (inactive) | 103% (inactive) and 57.4% (inactive) | 114% (inactive) and 106% (inactive) | 119% (inactive) and 110% (inactive) | 90.5% (inactive) and 70.7% (inactive) | 108% (inactive) and 214% (inactive) | 98.6% (inactive) and 98% (inactive) | 105% (inactive) and 110% (inactive) | 114% (inactive) and 99.2% (inactive) | 85.4% (inactive) and 107% (inactive) | 109% (inactive) and 101% (inactive) | 114% (inactive) and 106% (inactive) | 109% (inactive) and 99.5% (inactive)
O=C(O)/C=C/C=C/c1ccccc1 | 104% (inactive) and 99.9% (inactive) | 99.4% (inactive) and 100% (inactive) | 104% (inactive) and 107% (inactive) | 102% (inactive) and 105% (inactive) | 107% (inactive) and 112% (inactive) | 99.5% (inactive) and 102% (inactive) | 94.8% (inactive) and 106% (inactive) | 98.4% (inactive) and 97.8% (inactive) | 105% (inactive) and 109% (inactive) | 105% (inactive) and 113% (inactive) | 106% (inactive) and 109% (inactive) | 114% (inactive) and 110% (inactive) | 103% (inactive) and 114% (inactive) | 101% (inactive) and 106% (inactive) | 113% (inactive) and 120% (inactive) | 101% (inactive) | 105% (inactive) and 101% (inactive) | 96.7% (inactive) and 98.6% (inactive) | 102% (inactive) and 93.2% (inactive) | 101% (inactive)
NNc1ncnc2cccc(Cl)c12 | 99.9% (inactive) | 93.1% (inactive) | 101% (inactive) | 95.3% (inactive) | 113% (inactive) | 79.7% (inactive) | 84.8% (inactive) | 81.1% (inactive) | 105% (inactive) | 104% (inactive) | 112% (inactive) | 99.4% (inactive) | 99% (inactive) | 105% (inactive) | 103% (inactive) | 107% (inactive) | 98.7% (inactive) | 97.2% (inactive) | 88.2% (inactive) | 104% (inactive)
CCOC(=O)c1ccc(N2C(=O)C(Cl)(c3ccccc3)C2c2ccco2)cc1 (stereo not given) | 70.4% (inactive) | 81.1% (inactive) | 83.8% (inactive) | 110% (inactive) | 84.2% (inactive) | 63.7% (inactive) | 34.2% (inactive) | 86.2% (inactive) | 80.9% (inactive) | 96.7% (inactive) | 65.4% (inactive) | 31.1% (inactive) | 86.7% (inactive) | 80% (inactive) | 99.7% (inactive) | 77.8% (inactive) | 86.4% (inactive) | 96.2% (inactive) | 89.7% (inactive) | 98.7% (inactive)
CCN(CC)CCO/N=C1\CC(c2ccc(OC)c(OC)c2)Oc2ccccc21 (stereo not given) | 96.2% (inactive) | 84.7% (inactive) | 94.8% (inactive) | 104% (inactive) | 104% (inactive) | 79.6% (inactive) | 88.2% (inactive) | 97% (inactive) | 81.1% (inactive) | 97.5% (inactive) | 105% (inactive) | 82.6% (inactive) | 107% (inactive) | 101% (inactive) | 65.5% (inactive) | 99.3% (inactive) | 98.2% (inactive) | 94.7% (inactive) | 101% (inactive) | 99.9% (inactive)
CCOC(=O)C(N)Cc1cc(I)c(O)c(I)c1 (stereo not given) | 99.5% (inactive) and 102% (inactive) | 91.6% (inactive) and 96.6% (inactive) | 113% (inactive) and 106% (inactive) | 106% (inactive) and 113% (inactive) | 109% (inactive) and 115% (inactive) | 102% (inactive) and -3.49% (active) | 108% (inactive) and 90.7% (inactive) | 107% (inactive) and 101% (inactive) | 99.7% (inactive) and 105% (inactive) | 108% (inactive) and 110% (inactive) | 109% (inactive) and 107% (inactive) | 105% (inactive) | 115% (inactive) | 104% (inactive) and 97.5% (inactive) | 105% (inactive) and 112% (inactive) | 99% (inactive) and 100% (inactive) | 115% (inactive) and 124% (inactive) | 115% (inactive) and 102% (inactive) | 108% (inactive) | 105% (inactive) and 104% (inactive)
Cc1ccc(S(=O)(=O)n2ccnc2)cc1 | 102% (inactive) | 93.5% (inactive) | 118% (inactive) | 106% (inactive) | 104% (inactive) | 97% (inactive) | 95.8% (inactive) | 89.1% (inactive) | 138% (inactive) | 120% (inactive) | 120% (inactive) | 123% (inactive) | 107% (inactive) | 98.9% (inactive) | 96.2% (inactive) | 104% (inactive) | 102% (inactive) | 96.7% (inactive) | 91.5% (inactive) | 104% (inactive)
O=C(O)c1cccc(Br)c1 | 111% (inactive) and 102% (inactive) | 98.5% (inactive) | 96.4% (inactive) and 95.8% (inactive) | 95.5% (inactive) and 100% (inactive) | 115% (inactive) and 105% (inactive) | 101% (inactive) and 102% (inactive) | 103% (inactive) and 85.5% (inactive) | 98.8% (inactive) and 87% (inactive) | 96.4% (inactive) and 96.8% (inactive) | 115% (inactive) | 113% (inactive) and 114% (inactive) | 89.4% (inactive) and 93.6% (inactive) | 99.5% (inactive) and 107% (inactive) | 97.9% (inactive) and 114% (inactive) | 108% (inactive) and 107% (inactive) | 101% (inactive) and 102% (inactive) | 94.3% (inactive) and 98.2% (inactive) | 94% (inactive) and 98.7% (inactive) | 97.6% (inactive) and 85.2% (inactive) | 99.7% (inactive) and 103% (inactive)
Cc1cc(Cl)nc(Nc2ccccc2)n1 | 95.9% (inactive) | 91.2% (inactive) | 92% (inactive) | 62.9% (inactive) | 103% (inactive) | 91.2% (inactive) | 91% (inactive) | 104% (inactive) | 93.8% (inactive) | 114% (inactive) | 107% (inactive) | 79.9% (inactive) | 101% (inactive) | 105% (inactive) | 96.3% (inactive) | 99.1% (inactive) | 91.8% (inactive) | 96.6% (inactive) | 106% (inactive) | 97.6% (inactive)
O=[N+]([O-])c1cccc(N=Cc2ccccc2)c1 | 111% (inactive) | 99.9% (inactive) | 113% (inactive) | 105% (inactive) | 119% (inactive) | 95.7% (inactive) | 88.2% (inactive) | 99.8% (inactive) | 105% (inactive) | 118% (inactive) | 117% (inactive) | 95.8% (inactive) | 119% (inactive) | 106% (inactive) | 105% (inactive) | 105% (inactive) | 96.5% (inactive) | 99.5% (inactive) | 102% (inactive) | 106% (inactive)
